Data published in PubChem BioAssay AID1159580 (chemical genetic matrix, 2015).
The whole screen tested about 5,500 compounds, of which about 2,000 (36%) were called active. Roughly 18% stayed inconclusive and do not appear here. No stated cut-off is given here; in the data, active means normalized growth mostly below about 0.91 (no sharp cut-off); inconclusive means no clear call, values can overlap the other calls; inactive means mostly above about 0.92. This is one part of the list.

Assay: chemical genetic growth profiling, strain panel (AID 1159580);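 further: tested at 20 µM; growth read once vehicle control cultures reached saturation at 30 °C; 1 = growth at the plate median or of vehicle wells; lower values mean less growth of the strain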
Conditions: growth OD
[1] = S. cerevisiae deletion strains, locus YAL040C, strain CLN3, hits give low values
[2] = S. cerevisiae deletion strains, locus YCL061C, strain MRC1 (second series), hits give low values
[3] = S. cerevisiae deletion strains, locus YDR363W, strain ESC2, hits give low values
[4] = S. cerevisiae deletion strains, locus YER002W, strain NOP16, hits give low values
[5] = S. cerevisiae deletion strains, locus YJR075W, strain HOC1, hits give low values
[6] = S. cerevisiae deletion strains, locus YMR263W, strain SAP30, hits give low values
[7] = S. cerevisiae deletion strains, locus YMR307W, strain GAS1, hits give low values
[8] = S. cerevisiae deletion strains, locus YNL175C, strain NOP13, hits give low values
[9] = S. cerevisiae deletion strains, locus YNL197C, strain WHI3, hits give low values
[10] = S. cerevisiae deletion strains, locus YNL224C, strain SQS1, hits give low values
[11] = S. cerevisiae deletion strains, locus YNL322C, strain KRE1, hits give low values
[12] = S. cerevisiae deletion strains, locus YOR083W, strain WHI5 (second series), hits give low values
[13] = S. cerevisiae deletion strains, locus YPL055C, strain LGE1, hits give low values
[14] = S. cerevisiae deletion strains, locus YPL241C, strain CIN2, hits give low values
[15] = S. cerevisiae deletion strains, locus YAL013W, strain DEP1, hits give low values
[16] = S. cerevisiae deletion strains, locus YGR078C, strain PAC10, hits give low values
[17] = S. cerevisiae deletion strains, locus YNL153C, strain GIM3, hits give low values
[18] = S. cerevisiae deletion strains, locus YAR019C, strain CDC15, hits give low values
[19] = S. cerevisiae deletion strains, locus YBL105C, strain PKC1, hits give low values
[20] = S. cerevisiae deletion strains, locus YBR135W, strain CKS1, hits give low values
[21] = S. cerevisiae deletion strains, locus YBR136W, strain MEC1, hits give low values
[22] = S. cerevisiae deletion strains, locus YBR160W, strain CDC28, hits give low values
[23] = S. cerevisiae deletion strains, locus YDL017W, strain CDC7, hits give low values
[24] = S. cerevisiae deletion strains, locus YDL028C, strain MPS1, hits give low values
[25] = S. cerevisiae deletion strains, locus YDL101C, strain DUN1, hits give low values
[26] = S. cerevisiae deletion strains, locus YDL108W, strain KIN28, hits give low values
[27] = S. cerevisiae deletion strains, locus YDL132W, strain cdc53, hits give low values
[28] = S. cerevisiae deletion strains, locus YDL214C, strain PRR2, hits give low values
[29] = S. cerevisiae deletion strains, locus YDR052C, strain DBF4, hits give low values
[30] = S. cerevisiae deletion strains, locus YDR054C, strain cdc34, hits give low values
[31] = S. cerevisiae deletion strains, locus YDR226W, strain ADK1, hits give low values
[32] = S. cerevisiae deletion strains, locus YDR477W, strain SNF1, hits give low values
[33] = S. cerevisiae deletion strains, locus YER123W, strain YCK3, hits give low values
[34] = S. cerevisiae deletion strains, locus YER133W, strain GLC7, hits give low values
[35] = S. cerevisiae deletion strains, locus YFL009W, strain cdc4, hits give low values
[36] = S. cerevisiae deletion strains, locus YFL029C, strain CAK1, hits give low values
[37] = S. cerevisiae deletion strains, locus YFR003C, strain YPI1, hits give low values
[38] = S. cerevisiae deletion strains, locus YFR019W, strain FAB1, hits give low values
[39] = S. cerevisiae deletion strains, locus YFR028C, strain CDC14, hits give low values
[40] = S. cerevisiae deletion strains, locus YGR040W, strain KSS1, hits give low values
[41] = S. cerevisiae deletion strains, locus YGR052W, strain FMP48, hits give low values
[42] = S. cerevisiae deletion strains, locus YGR092W, strain DBF2, hits give low values
[43] = S. cerevisiae deletion strains, locus YHR030C, strain SLT2, hits give low values
[44] = S. cerevisiae deletion strains, locus YHR079C, strain IRE1, hits give low values
[45] = S. cerevisiae deletion strains, locus YHR082C, strain KSP1, hits give low values
[46] = S. cerevisiae deletion strains, locus YHR205W, strain SCH9, hits give low values
[47] = S. cerevisiae deletion strains, locus YIL147C, strain SLN1, hits give low values
[48] = S. cerevisiae deletion strains, locus YJL095W, strain BCK1, hits give low values
[49] = S. cerevisiae deletion strains, locus YJL128C, strain PBS2, hits give low values
[50] = S. cerevisiae deletion strains, locus YJL157C, strain FAR1, hits give low values
[51] = S. cerevisiae deletion strains, locus YJR016C, strain ILV3, hits give low values
[52] = S. cerevisiae deletion strains, locus YJR066W, strain TOR1 (second series), hits give low values
[53] = S. cerevisiae deletion strains, locus YJR066W, strain TOR1, hits give low values
[54] = S. cerevisiae deletion strains, locus YKL048C, strain ELM1, hits give low values
[55] = S. cerevisiae deletion strains, locus YKL067W, strain YNK1, hits give low values
[56] = S. cerevisiae deletion strains, locus YKL101W, strain HSL1, hits give low values
[57] = S. cerevisiae deletion strains, locus YKL193C, strain SDS22, hits give low values
[58] = S. cerevisiae deletion strains, locus YKL203C, strain TOR2, hits give low values
[59] = S. cerevisiae deletion strains, locus YLR113W, strain HOG1, hits give low values
[60] = S. cerevisiae deletion strains, locus YLR133W, strain CKI1, hits give low values
[61] = S. cerevisiae deletion strains, locus YLR403W, strain SFP1, hits give low values
[62] = S. cerevisiae deletion strains, locus YML070W, strain DAK1, hits give low values
[63] = S. cerevisiae deletion strains, locus YMR001C, strain CDC5, hits give low values
[64] = S. cerevisiae deletion strains, locus YMR205C, strain PFK2 (second series), hits give low values
[65] = S. cerevisiae deletion strains, locus YMR277W, strain FCP1, hits give low values
[66] = S. cerevisiae deletion strains, locus YNL006W, strain LST8, hits give low values
[67] = S. cerevisiae deletion strains, locus YNL020C, strain ARK1, hits give low values
[68] = S. cerevisiae deletion strains, locus YNL161W, strain CBK1, hits give low values
[69] = S. cerevisiae deletion strains, locus YNL183C, strain NPR1, hits give low values
[70] = S. cerevisiae deletion strains, locus YNL207W, strain RIO2, hits give low values
[71] = S. cerevisiae deletion strains, locus YNL222W, strain SSU72, hits give low values
[72] = S. cerevisiae deletion strains, locus YNL307C, strain MCK1 (second series), hits give low values
[73] = S. cerevisiae deletion strains, locus YOL078W, strain AVO1, hits give low values
[74] = S. cerevisiae deletion strains, locus YOL136C, strain PFK27, hits give low values
[75] = S. cerevisiae deletion strains, locus YOR061W, strain CKA2, hits give low values
[76] = S. cerevisiae deletion strains, locus YOR119C, strain RIO1, hits give low values
[77] = S. cerevisiae deletion strains, locus YOR231W, strain MKK1, hits give low values
[78] = S. cerevisiae deletion strains, locus YOR329C, strain SCD5, hits give low values
[79] = S. cerevisiae deletion strains, locus YPL031C, strain PHO85, hits give low values
[80] = S. cerevisiae deletion strains, locus YPL153C, strain RAD53, hits give low values
[81] = S. cerevisiae deletion strains, locus YPL204W, strain HRR25, hits give low values
[82] = S. cerevisiae deletion strains, locus YPL209C, strain IPL1, hits give low values
[83] = S. cerevisiae deletion strains, locus YPL256C, strain CLN2, hits give low values
[84] = S. cerevisiae deletion strains, locus YPR025C, strain CCL1, hits give low values
[85] = S. cerevisiae deletion strains, locus YPR106W, strain ISR1, hits give low values
[86] = S. cerevisiae deletion strains, locus YPR111W, strain DBF20, hits give low values
[87] = S. cerevisiae deletion strains, strain NNK1, hits give low values
[88] = S. cerevisiae deletion strains, strain TSCII, hits give low values

Measured: normalized growth

COc1ccc2c(c1)[C@@]13CCCC[C@H]1[C@@H](C2)NCC3
inactive: [1] 0.998 | [2] 0.997 | [3] 0.951 | [4] 1.02 | [5] 0.988 | [6] 0.992 | [7] 0.973 | [8] 0.996 | [9] 1.03 | [10] 1.01 | [11] 0.991 | [12] 1 | [13] 0.983 | [14] 1

OCC1NCC(O)C(O)C1O (stereo not drawn)
inactive: [15] 1.02 | [1] 1.02 | [2] 1.01 | [3] 1.04 | [4] 1.01 | [16] 1 | [6] 1.01 | [7] 1.01 | S. cerevisiae deletion strains, locus YNL128W, strain TEP1, hits give low values 1.02 | [17] 1.02 | [8] 1.02 | [9] 1.01 | [10] 0.998 | [12] 1

O=c1c(Cl)c(-n2cccn2)cnn1-c1ccc(Cl)cc1Cl
inactive: [18] 0.93 | [19] 0.948 | [20] 0.943 | [21] 0.949 | [22] 0.96 | [23] 0.95 | [24] 0.954 | [25] 0.985 | [26] 0.962 | [27] 0.95 | [28] 0.906 | [29] 0.93 | [30] 0.913 | [31] 0.974 | [32] 0.893 | [33] 0.722 | [34] 0.909 | [35] 0.955 | [36] 0.916 | [37] 0.953 | [38] 0.956 | [39] 0.965 | [40] 0.883 | [41] 0.902 | [42] 0.539 | [44] 0.768 | [45] 0.988 | [46] 1.02 | [47] 0.955 | [48] 0.823 | [49] 0.94 | [50] 0.864 | [51] 0.932 | [52] 0.726 | [53] 0.901 | [54] 0.979 | [55] 0.903 | [56] 0.951 | [57] 0.936 | [58] 0.909 | [60] 0.943 | [61] 0.92 | [62] 0.917 | [63] 0.917 | [64] 0.926 | [65] 0.941 | [66] 0.934 | [67] 0.914 | [68] 0.931 | [69] 0.857 | [70] 0.968 | [71] 0.949 | [72] 0.901 | [73] 0.928 | [74] 0.951 | [75] 0.93 | [76] 0.947 | [77] 0.842 | [78] 0.943 | [79] 0.862 | [80] 0.84 | [81] 0.903 | [82] 0.954 | [84] 0.947 | [85] 0.986 | [86] 0.981 | [87] 0.97 | [88] 0.908
active: [43] 0.71 | [59] 0.691 | [83] 0.831

O=C1CSC(c2cccnc2)N1c1ccc(Cl)cc1Cl (stereo not drawn)
inactive: [18] 0.986 | [19] 0.996 | [20] 0.994 | [21] 0.99 | [22] 0.994 | [23] 0.992 | [24] 0.992 | [25] 1 | [26] 0.985 | [27] 0.993 | [28] 0.931 | [29] 0.997 | [30] 0.987 | [31] 0.989 | [32] 0.919 | [33] 0.823 | [34] 0.897 | [35] 1 | [36] 0.98 | [37] 0.99 | [38] 0.796 | [39] 0.993 | [40] 0.93 | [41] 0.902 | [42] 0.972 | [43] 0.958 | [44] 0.964 | [45] 0.932 | [46] 0.98 | [47] 0.998 | [48] 0.906 | [49] 0.993 | [50] 0.948 | [51] 0.993 | [52] 0.893 | [53] 0.837 | [54] 1.01 | [55] 0.944 | [56] 0.993 | [57] 0.989 | [58] 0.945 | [59] 0.913 | [60] 0.962 | [61] 0.937 | [62] 0.939 | [63] 0.991 | [64] 0.968 | [65] 0.992 | [66] 0.986 | [67] 0.974 | [68] 0.985 | [69] 0.912 | [70] 0.998 | [71] 0.99 | [72] 0.952 | [73] 0.994 | [74] 0.919 | [75] 0.939 | [76] 0.919 | [77] 0.937 | [78] 0.99 | [79] 0.928 | [80] 0.933 | [81] 0.92 | [82] 0.989 | [83] 0.88 | [84] 0.984 | [85] 1.01 | [86] 1 | [87] 0.998 | [88] 0.989

Cc1c(-c2ccnc(N)n2)nnn1-c1ccc(Cl)cc1Cl
inactive: [15] 1 | S. cerevisiae deletion strains, locus YBR229C, strain ROT2, hits give low values 0.974 | [25] 0.981 | S. cerevisiae deletion strains, locus YDR150W, strain NUM1, hits give low values 1.03 | S. cerevisiae deletion strains, locus YEL061C, strain CIN8, hits give low values 0.959 | [16] 0.985 | [43] 0.732 | S. cerevisiae deletion strains, locus YHR087W, strain rtc3, hits give low values 0.959 | S. cerevisiae deletion strains, locus YJL187C, strain SWE1, hits give low values 1.01 | S. cerevisiae deletion strains, locus YJR043C, strain POL32, hits give low values 1.01 | [5] 0.967 | S. cerevisiae deletion strains, locus YKL190W, strain CNB1, hits give low values 1.01 | S. cerevisiae deletion strains, locus YLR039C, strain RIC1, hits give low values 0.936 | S. cerevisiae deletion strains, locus YLR058C, strain SHM2 (second series), hits give low values 0.989 | S. cerevisiae deletion strains, locus YLR085C, strain ARP6, hits give low values 0.885 | S. cerevisiae deletion strains, locus YLR262C, strain YPT6, hits give low values 0.932 | S. cerevisiae deletion strains, locus YML094W, strain GIM5, hits give low values 0.988 | S. cerevisiae deletion strains, locus YMR219W, strain ESC1, hits give low values 1 | [6] 0.98 | [17] 0.991 | S. cerevisiae deletion strains, locus YNL298W, strain CLA4 (second series), hits give low values 0.973 | [11] 1.01 | S. cerevisiae deletion strains, locus YNR030W, strain Alg12, hits give low values 0.975 | S. cerevisiae deletion strains, locus YOL006C, strain TOP1, hits give low values 0.921 | [13] 1.08 | [14] 0.957 | S. cerevisiae deletion strains, locus YPR135W, strain CTF4, hits give low values 0.687 | S. cerevisiae strains, strain wild type, hits give low values 0.992
